Reference: PubChem BioAssay (NCI)
The panel holds about 79,000 compounds, 15% with a hit somewhere; the sample as a whole holds those more often. Cut-off read from the data, not from the text of the source: active = growth inhibition above about 70%; inactive = the rest.

Tests used:
[1] = NCI Yeast Anticancer Drug Screen. Data for the rad50 strain (AID 155);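 note: 0% = growth of vehicle-only cultures of the same strain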; settings: S. cerevisiae rad50 strain growth inhibition; at 50.0 µM; active compounds read high
Summary of the method: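 Inhibition values express reduced yeast growth in compound-treated cultures relative to vehicle-treated controls.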

[2] = NCI Yeast Anticancer Drug Screen. Data for the mec2-1 strain (AID 157); settings: S. cerevisiae mec2-1 strain, at 50.0 µM, active compounds read high
Summary of the method: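 Growth inhibition is read against vehicle-treated controls after compound exposure of the mec2-1 yeast strain, which is defective in DNA damage repair or cell cycle control.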

[3] = NCI Yeast Anticancer Drug Screen. Data for the sgs1 mgt1 strain (AID 161);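 note: 0% = growth of cultures given vehicle only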; settings: S. cerevisiae sgs1 mgt1 strain, at 50.0 µM, active compounds read high
Summary of the method: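 Growth of a repair-deficient yeast mutant was monitored after compound treatment and expressed as inhibition relative to vehicle-treated cultures.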

[4] = NCI Yeast Anticancer Drug Screen. Data for the cln2 rad14 strain (AID 165);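 note: 0% = growth equal to vehicle treated cultures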; settings: S. cerevisiae cln2 rad14 strain, at 50.0 µM, active compounds read high
Summary of the method: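 Growth inhibition, relative to vehicle-treated controls, is the read-out. The test organism is a yeast strain with defined genetic alterations, cln2 rad14.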

[5] = NCI Yeast Anticancer Drug Screen. Data for the bub3 strain (AID 167); settings: S. cerevisiae bub3 mutant strain, at 50.0 µM, active compounds read high
Summary of the method: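 Steps: expose the mutant yeast strain to compound; grow alongside vehicle-treated cultures; measure growth; express inhibition against the vehicle cultures.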

[6] = NCI Yeast Anticancer Drug Screen. Data for the mlh1 rad18 strain (AID 175); settings: S. cerevisiae mlh1 rad18 strain growth inhibition; at 50.0 µM; active compounds read high
Summary of the method: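 Cells of a genetically altered yeast strain, deficient in DNA damage repair, were treated with compound. Their growth was then compared with that of vehicle-treated cultures to give inhibition.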

Measured: growth inhibition

Cc1nc(C(N)=S)sc1C(=O)CC(=O)C(=O)Nc1c(C(C)C)cccc1C(C)C
inactive: [1] -28.1% | [2] -41.6% | [3] -31.8% | [4] -24.9% | [5] -8.55% | [6] -22.1%

O=c1nc(Nc2ccccc2)ccn1C1OC(CO)C(O)C1O (centres undefined)
inactive: [1] -7.95% | [2] 0.25% | [3] 0.2% | [4] 12% | [5] 7.55% | [6] 5.85%

C=C1C2CCC3(CCC4C5(C)CCCC4(CN(C(C)=O)C5)C3C2)C1O (centres undefined)
inactive: [1] 11.2% | [2] -5.1% | [3] 10.3% | [4] 1.4% | [5] 6.25% | [6] 8.95%

O=C(CCl)N1C(=O)NC(c2ccc(Cl)cc2)(c2ccc(Cl)cc2)C1=O
inactive: [1] 6.9% | [2] 12% | [3] 8.9% | [4] -4.8% | [5] -29% | [6] -3.9%

COc1ccc(C2C3=C(COC3=O)OC(C)(C)Oc3cc4c(cc32)OCO4)cc1 (centres undefined)
inactive: [1] -3% | [2] 0.85% | [3] 13.7% | [4] 6.5% | [5] 36.1% | [6] -19.9%

CCN(CC)CCOc1ccc(C)c2c1C(=O)CC2
inactive: [1] -27.6% | [2] -9.2% | [3] -8.45% | [4] -8.7% | [5] 21.4% | [6] -23.6%

COc1ccc(CCNC(=S)/N=C\C2=C(O)c3ccccc3C2=O)cc1OC
inactive: [1] -26.1% | [2] -51.9% | [3] -17.5% | [4] 4.65% | [5] -5.05% | [6] -19.3%

CS/C(c1ccccc1)=[N+](\[O-])Cc1ccccc1
inactive: [1] 17.6% | [2] 9% | [3] -7.1% | [4] 8.5% | [5] -0.75% | [6] 3.15%

O=C(Nc1ccc2ccccc2c1)c1ccc(Cl)cc1
inactive: [1] 4.65% | [2] -9.65% | [3] -15.1% | [4] 7.05% | [5] 31.4% | [6] 1.4%

O=C(NCCCCCCCCCNC(=O)C12CC3CC(CC(C3)C1)C2)C12CC3CC(CC(C3)C1)C2
inactive: [1] 23.2% | [2] 9.2% | [3] 21.7% | [4] 29.5% | [5] -1.55% | [6] 28.4%

CNC(=O)OCc1c(C)oc(-c2ccc(Cl)c(Cl)c2)c1COC(=O)NC
inactive: [1] 47.5% | [2] -7.15% | [3] 34.5% | [4] 24.1% | [5] 12.3% | [6] 14.4%

Cc1cccc(C(C)C)c1NC(=O)C(=O)C(C#N)c1ccc(CC#N)cc1 (centres undefined)
inactive: [1] -27.9% | [2] 2.4% | [3] 17.9% | [4] -40% | [5] 1.55% | [6] 14.2%

Nc1nc(N)c2nn(-c3ccc(C(=O)O)cc3)nc2n1
inactive: [1] -13.6% | [2] 7.85% | [3] -5.15% | [4] -16.9% | [5] -11.2% | [6] 6.05%

CC(C)C1=C(Cc2ccccc2)C(=O)O/C1=C\c1cc(Cl)c(O)c(Cl)c1
inactive: [1] 19.9% | [2] 8% | [3] 24.6% | [4] 25.6% | [5] 32.5% | [6] -30.9%

COC(=O)c1ccccc1C(=O)O
inactive: [1] 17.1% | [2] 4.05% | [3] 11.6% | [4] -10.1% | [5] 3.4% | [6] 23.2%

CCC(CC)=NNS(=O)(=O)c1cccc2ccccc12
inactive: [1] 10.7% | [2] -12.4% | [3] -11.7% | [4] -15.7% | [5] -17.9% | [6] -0.1%

CC(=O)OC1C(C)OC(OC(=O)C2CCC3C(C2)OC2(CC(OC(=O)/C=C/c4ccccc4)C(C)CO2)C32CO2)C(OC2OC(C)C(O)C(O)C2O)C1O (centres undefined)
inactive: [1] 1.3% | [2] -16.8% | [3] 2.3% | [4] 13.5% | [5] 3.65% | [6] -62.9%

N#Cc1c(-c2ccccc2)[nH]c2ccc(Cl)cc2c1=O
inactive: [1] 6.6% | [2] -30.5% | [3] -21.7% | [4] -7.8% | [5] -9.75% | [6] -28.1%

COc1ccc(-c2oc3cc(OC)c(OC)c(O)c3c(=O)c2OC)cc1
inactive: [1] 7.45% | [2] 0.25% | [3] 3.05% | [4] 9.05% | [5] 13.8% | [6] -56.5%

COc1cccc2c1c1ccc3c(c1n2C)C(=O)C=CC3=O
inactive: [1] 23.6% | [2] 22.6% | [3] 21.9% | [4] 11.2% | [5] 4.85% | [6] 20.6%

CCOC(=O)c1ccc(NC(=S)N2CCOCC2)cc1
inactive: [1] 13.1% | [2] 6.8% | [3] 14.8% | [4] 8.7% | [5] 2.55% | [6] -2.8%

CC(=O)O[C@H]1C(=O)[C@]2(C)[C@@H](OC(=O)OCCC(O)CO)C[C@H]3OC[C@@]3(OC(C)=O)[C@H]2[C@H](OC(=O)c2ccccc2)[C@]2(O)C[C@H](OC(=O)[C@H](O)[C@@H](NC(=O)c3ccccc3)c3ccccc3)C(C)=C1C2(C)C (some centres undefined)
inactive: [1] 1.65% | [2] -7.2% | [3] 2.25% | [4] 3.95% | [5] -19.2% | [6] -0.35%

Cc1ccc2[nH]c(=O)[nH]c2c1
inactive: [1] -13.6% | [2] -6.2% | [3] -0.25% | [4] -5.3% | [5] 2.15% | [6] -22.4%

OC1CC2C=CC1CC2 (centres undefined)
inactive: [1] 14.9% | [2] 10.3% | [3] 2.4% | [4] 13.2% | [5] 25.1% | [6] 14.4%

CC(=C\C=N\N(C)c1ccccc1)/C=C1\Cc2ccccc2C1=O
inactive: [1] -8.7% | [2] 2.2% | [3] -19.1% | [4] 14% | [5] -2.8% | [6] -9.65%

O=c1cc2n(c(=O)n1-c1ccccc1)CCCC2
inactive: [1] 6.1% | [2] 6.6% | [3] 11.7% | [4] 12.2% | [5] -9.25% | [6] -6.8%

CNC(=O)OCc1nc(SC(C)C)n(C)c1COC(=O)NC
inactive: [1] -16% | [2] -10.3% | [3] -27.9% | [4] 4.3% | [5] -18.7% | [6] -28.1%

CC(=O)[C@@H](C)C(=O)N1C(=O)OC[C@@]12[C@@H]1CC[C@@H](C1)C2(C)C
inactive: [1] -13.8% | [2] -31.4% | [3] -25.9% | [4] -26.4% | [5] 10.8% | [6] -32%

O=C(O)Cc1ccc2c(c1)C(=O)C(=O)N2
inactive: [1] 18.6% | [2] 18.6% | [3] 7.05% | [4] -8.75% | [5] -18.7% | [6] 15.1%

CC(=O)OC(C)(C)[C@@H]1CC[C@H](C)C2=C(C1)[C@@H](C)CC2
inactive: [1] -13.8% | [2] -30.9% | [3] -23.9% | [4] 2.05% | [5] -16.1% | [6] -16.1%

Nc1nc(N)c2nc3c(nc2n1)C(=O)N(c1ccc(C(=O)O)cc1)C3
inactive: [1] 1.55% | [2] 34.9% | [3] 27.9% | [4] -2.8% | [5] 32.1% | [6] 23.2%

Cc1ccc(S(=O)(=O)/C(C#N)=C/n2c(=S)[nH]c3ccc([N+](=O)[O-])cc32)cc1
inactive: [1] -14.3% | [2] -21.1% | [3] -9.05% | [4] -3.25% | [5] -10.6% | [6] 3.3%

Cc1cccc(N=N/C(=N\NC(=O)c2cc(Cl)ccc2O)c2ccc(N(CCC#N)CCC#N)cc2C)c1
inactive: [1] 13.7% | [2] -1% | [3] 19.7% | [4] 1.8% | [5] 13.8% | [6] -79.6%

CC(C)CCC[C@@H](C)[C@H]1CC[C@H]2[C@@H]3CC[C@H]4OC(=O)CC[C@]4(C)[C@H]3CC[C@]12C
inactive: [1] -19.4% | [2] -33.9% | [3] -30.4% | [4] -2.2% | [5] -27.7% | [6] -9.85%

O=C1C=Cn2cc(-c3ccccc3)c(-c3ccccc3)c21
inactive: [1] -13.3% | [2] -10.3% | [3] -14% | [4] 19.9% | [5] -18.1% | [6] -9.2%

NC(Cc1cccnn1)C(=O)O (centres undefined)
inactive: [1] -29.2% | [2] -22.8% | [3] -29.2% | [4] -58.9% | [5] -25.4% | [6] -5.25%

COc1ccc2c(C)cc(N/N=C(\C)c3cn(C)n(-c4ccccc4)c3=O)nc2c1
inactive: [1] -2.25% | [2] -7.1% | [3] -5.95% | [4] 13.2% | [5] -1.8% | [6] 1.65%

Oc1ccccc1C1N=NC2=C(CCCC2)N1O (centres undefined)
inactive: [1] -12.9% | [2] -26.4% | [3] -2.5% | [4] -12.1% | [5] 21.9% | [6] -7.15%

COC(=O)C(Cc1ccc2c(c1)OCO2)(NC(=O)c1ccccc1)P(=O)(OC)OC (centres undefined)
inactive: [1] -30.5% | [2] 1.05% | [3] -8.6% | [4] 16.8% | [5] -25.1% | [6] -32.5%
